From PubChem BioAssay AID1159580 (chemical genetic matrix, 2015)
About 2,000 (36%) of roughly 5,500 compounds were called active. Inconclusive results (about 18%) are left out. Cut-off read from the data, not from the text of the source: active = normalized growth mostly below about 0.91 (no sharp cut-off); inconclusive = no clear call, values can overlap the other calls; inactive = mostly above about 0.92. The list shows a part of the results.

Assay: chemical genetic growth profiling, strain panel (AID 1159580);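 note: tested at 20 µM; growth read once vehicle control cultures reached saturation at 30 °C; 1 = growth at the plate median or of vehicle wells; lower values mean less growth of the strain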
Details: S. cerevisiae deletion strains, growth OD

Measured: normalized growth

C/C=C/C(=O)N(CC)c1ccccc1C
inactive: locus YAL021C, strain ccr4, active compounds read low 1.02 | locus YAL026C, strain drs2, active compounds read low 1.01 | locus YAL030W, strain snc1, active compounds read low 1 | locus YBL061C, strain skt5, active compounds read low 0.995 | locus YBR009C, strain hhf1, active compounds read low 1.02 | locus YBR023C, strain chs3, active compounds read low 1.01 | locus YBR171W, strain sec66, active compounds read low 1 | locus YBR231C, strain swc5, active compounds read low 1 | locus YBR279W, strain paf1, active compounds read low 1 | locus YCL011C, strain gbp2, active compounds read low 0.997 | locus YCL016C, strain dcc1, active compounds read low 0.998 | locus YCL061C, strain MRC1, active compounds read low 1.01 | locus YCL069W, strain vba3, active compounds read low 1.01 | locus YCR088W, strain abp1, active compounds read low 1 | locus YDL005C, strain med2, active compounds read low 1 | locus YDL040C, strain nat1, active compounds read low 1 | locus YDR001C, strain nth1, active compounds read low 1 | locus YDR069C, strain doa4, active compounds read low 1.02 | locus YDR137W, strain rgp1, active compounds read low 1.02 | locus YDR159W, strain sac3, active compounds read low 1 | locus YDR195W, strain ref2 0.986 | locus YDR297W, strain sur2, active compounds read low 1 | locus YDR334W, strain swr1, active compounds read low 0.997 | locus YDR335W, strain msn5, active compounds read low 1.01 | locus YDR392W, strain spt3, active compounds read low 0.942 | locus YEL003W, strain gim4, active compounds read low 1.01 | locus YEL037C, strain rad23, active compounds read low 1.01 | locus YEL061C, strain CIN8 (second series), active compounds read low 1.01 | locus YER015W, strain faa2, active compounds read low 1.01 | locus YER016W, strain bim1, active compounds read low 1.01 | locus YER111C, strain swi4, active compounds read low 0.995 | locus YER155C, strain BEM2 (second series), active compounds read low 1.01 | locus YFR010W, strain ubp6, active compounds read low 1.02 | locus YGL167C, strain pmr1, active compounds read low 1 | locus YGL173C, strain kem1, active compounds read low 1.01 | locus YGL227W, strain vid30, active compounds read low 1.01 | locus YGL240W, strain doc1, active compounds read low 1.02 | locus YGL253W, strain hxk2, active compounds read low 1.01 | locus YHR013C, strain ard1, active compounds read low 1.01 | locus YHR027C, strain rpn1, active compounds read low 1.02 | locus YHR030C, strain SLT2, active compounds read low 1.03 | locus YHR079C, strain IRE1, active compounds read low 1.02 | locus YHR142W, strain chs7, active compounds read low 1.02 | locus YJL092W, strain hpr5, active compounds read low 1 | locus YJL095W, strain BCK1 (second series), active compounds read low 1 | locus YJL095W, strain BCK1, active compounds read low 0.977 | locus YJL115W, strain asf1, active compounds read low 1 | locus YJL129C, strain trk1, active compounds read low 1.03 | locus YJL154C, strain vps35, active compounds read low 1.01 | locus YJL164C, strain tpk1, active compounds read low 1.01 | locus YJL166W, strain qcr8, active compounds read low 1.02 | locus YJL187C, strain SWE1, active compounds read low 1.01 | locus YJR066W, strain TOR1, active compounds read low 0.966 | locus YKL160W, strain elf1, active compounds read low 1.01 | locus YKR026C, strain gcn3, active compounds read low 1.01 | locus YKR091W, strain srl3, active compounds read low 1 | locus YLL001W, strain dnm1, active compounds read low 0.996 | locus YLL026W, active compounds read low 1.01 | locus YLL041C, strain sdh2, active compounds read low 1.01 | locus YLR027C, strain aat2, active compounds read low 0.996 | locus YLR113W, strain HOG1, active compounds read low 0.969 | locus YLR221C, strain rsa3, active compounds read low 1 | locus YLR258W, strain gsy2, active compounds read low 1.01 | locus YLR262C, strain YPT6 (second series), active compounds read low 1 | locus YLR320W, strain mms22, active compounds read low 1 | locus YLR342W, strain FKS1, active compounds read low 1 | locus YLR357W, strain rsc2, active compounds read low 1.02 | locus YLR370C, strain arc18, active compounds read low 1.01 | locus YLR384C, strain iki3, active compounds read low 0.998 | locus YML120C, strain ndi1, active compounds read low 1 | locus YMR058W, strain fet3, active compounds read low 1.02 | locus YMR125W, strain sto1, active compounds read low 1.01 | locus YMR129W, active compounds read low 1 | locus YMR205C, strain PFK2, active compounds read low 1.01 | locus YMR231W, strain pep5, active compounds read low 1.01 | locus YNL071W, strain lat1, active compounds read low 1 | locus YNL183C, strain NPR1, active compounds read low 0.975 | locus YNL209W, strain ssb2, active compounds read low 1 | locus YNL248C, strain rpa49, active compounds read low 0.993 | locus YNL322C, strain KRE1 (second series), active compounds read low 1.01 | locus YNR049C, strain mso1, active compounds read low 1.01 | locus YOR001W, strain rrp6, active compounds read low 1.03 | locus YOR070C, strain gyp1, active compounds read low 1 | locus YOR080W, strain dia2, active compounds read low 1 | locus YOR083W, strain WHI5, active compounds read low 1.02 | locus YOR106W, strain vam3, active compounds read low 1.04 | locus YOR231W, strain MKK1, active compounds read low 1.02 | locus YOR265W, strain rbl2, active compounds read low 1 | locus YOR270C, strain vph1, active compounds read low 0.999 | locus YOR290C, strain snf2, active compounds read low 1.01 | locus YPL051W, strain arl3, active compounds read low 1 | locus YPL078C, strain atp4, active compounds read low 1.02 | locus YPL106C, strain sse1, active compounds read low 1.01 | locus YPL240C, strain hsp82, active compounds read low 1 | locus YPL256C, strain CLN2, active compounds read low 0.986
